Results taken from PubChem BioAssay AID782 (Emory University Molecular Libraries Screening Center, 2007).
The whole screen tested about 220,000 compounds, of which about 800 (0.36%) were called active.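 Rule for the calls: active = inhibition above about 30% (limit read from the data); inactive = the rest.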 Only a selection was taken, and actives are over-represented in it overall.

Target: Eukaryotic translation initiation factor 4E (Mus musculus) + Eukaryotic translation initiation factor 4 gamma 1 (Homo sapiens) (UniProt P63073+Q04637)
Assay: eIF4E–eIF4G protein interaction inhibitors, primary screen, biochemical, uHTS, TR-FRET, eIF4GI fragment (AID 782);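 note: 0% = full FRET control wells and 100% = background wells lacking eIF4GI fragment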
Conditions: TR-FRET eIF4E-eIF4GI(517-606) binding, 2 h; at 21.7 µM; hits give high values

Eukaryotic translation initiation factor 4E (Mus musculus) + Eukaryotic translation initiation factor 4 gamma 1 (Homo sapiens), sequence (P63073 whole entry, looked up, the tested form may be a part): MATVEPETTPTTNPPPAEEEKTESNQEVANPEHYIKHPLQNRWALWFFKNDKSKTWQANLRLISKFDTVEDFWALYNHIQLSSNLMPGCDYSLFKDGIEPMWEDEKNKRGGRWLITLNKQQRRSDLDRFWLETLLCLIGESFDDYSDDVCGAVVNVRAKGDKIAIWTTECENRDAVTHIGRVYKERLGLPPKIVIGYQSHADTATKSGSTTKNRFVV
Eukaryotic translation initiation factor 4E (Mus musculus) + Eukaryotic translation initiation factor 4 gamma 1 (Homo sapiens), sequence (Q04637 whole entry, looked up, the tested form may be a part): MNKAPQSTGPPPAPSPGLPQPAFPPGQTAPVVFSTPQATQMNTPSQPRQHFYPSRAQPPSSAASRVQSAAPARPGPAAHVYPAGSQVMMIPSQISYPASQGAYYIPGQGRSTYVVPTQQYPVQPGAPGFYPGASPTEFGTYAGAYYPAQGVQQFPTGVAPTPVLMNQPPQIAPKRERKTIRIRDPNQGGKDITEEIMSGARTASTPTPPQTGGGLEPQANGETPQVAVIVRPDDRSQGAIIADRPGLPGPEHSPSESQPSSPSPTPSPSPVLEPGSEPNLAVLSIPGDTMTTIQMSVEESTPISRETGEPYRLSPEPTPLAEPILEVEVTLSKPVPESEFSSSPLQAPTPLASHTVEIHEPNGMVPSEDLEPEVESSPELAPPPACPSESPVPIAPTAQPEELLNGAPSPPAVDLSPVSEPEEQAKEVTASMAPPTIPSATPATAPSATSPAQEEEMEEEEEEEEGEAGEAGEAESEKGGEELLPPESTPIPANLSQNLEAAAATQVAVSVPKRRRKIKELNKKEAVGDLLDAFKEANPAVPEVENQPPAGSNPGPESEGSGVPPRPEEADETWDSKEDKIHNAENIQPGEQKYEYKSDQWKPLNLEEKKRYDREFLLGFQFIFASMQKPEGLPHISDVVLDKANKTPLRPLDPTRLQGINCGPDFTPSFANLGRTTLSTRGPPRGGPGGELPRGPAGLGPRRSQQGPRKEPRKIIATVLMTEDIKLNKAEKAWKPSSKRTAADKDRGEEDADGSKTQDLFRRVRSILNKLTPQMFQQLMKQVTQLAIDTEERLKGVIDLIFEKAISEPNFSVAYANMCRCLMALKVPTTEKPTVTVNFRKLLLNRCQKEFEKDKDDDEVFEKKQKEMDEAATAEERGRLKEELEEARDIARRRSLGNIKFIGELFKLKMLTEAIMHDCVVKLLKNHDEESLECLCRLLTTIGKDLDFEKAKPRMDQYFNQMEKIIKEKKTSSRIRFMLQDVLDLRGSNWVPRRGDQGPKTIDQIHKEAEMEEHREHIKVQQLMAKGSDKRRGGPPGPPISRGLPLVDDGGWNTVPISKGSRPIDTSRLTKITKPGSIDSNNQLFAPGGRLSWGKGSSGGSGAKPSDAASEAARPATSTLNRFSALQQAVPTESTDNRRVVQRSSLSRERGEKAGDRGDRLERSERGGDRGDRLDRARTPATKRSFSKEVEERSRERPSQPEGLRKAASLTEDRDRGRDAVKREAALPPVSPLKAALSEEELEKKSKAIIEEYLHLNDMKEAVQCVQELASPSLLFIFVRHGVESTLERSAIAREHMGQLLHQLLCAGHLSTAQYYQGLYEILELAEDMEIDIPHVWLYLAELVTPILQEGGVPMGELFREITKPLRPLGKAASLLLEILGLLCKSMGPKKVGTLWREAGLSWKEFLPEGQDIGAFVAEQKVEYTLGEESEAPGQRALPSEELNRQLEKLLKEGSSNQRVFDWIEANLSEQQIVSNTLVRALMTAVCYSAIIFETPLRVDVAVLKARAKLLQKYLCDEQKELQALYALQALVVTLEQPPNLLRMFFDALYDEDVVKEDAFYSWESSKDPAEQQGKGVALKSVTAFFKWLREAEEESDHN

Row | Structure (SMILES) | inhibition
1 | CCCn1nc2cc(C(=O)NCc3ccccc3)ccc2c1OCC | 5.83% (inactive)
2 | CCC(C)(C)NC(=O)CN(C(=O)C(=O)Nc1ccc2c(c1)OCCO2)C(C)(C)CC | 1.1% (inactive)
3 | Cc1ccc(Nc2ccc(C(N)=O)cc2[N+](=O)[O-])cc1 | -0.72% (inactive)
4 | CCOc1ccccc1/C=N/NC(=O)CNC(=O)COc1ccccc1 | 0.46% (inactive)
5 | COc1ccc(N2CCN(C(=S)Nc3ccc(S(N)(=O)=O)cc3)CC2)cc1 | 2.56% (inactive)
6 | CC(C)N(C(=O)c1ccc(-c2ccccc2F)cc1)C(C)C | 6.78% (inactive)
7 | C=CCn1c(-c2ccc3[nH]c(C)c(C)c3c2)n[nH]c1=S | 31.9% (active)
8 | O=C(Nc1ccccc1C(F)(F)F)N1CCCC1c1cccnc1 (centres undefined) | 0.48% (inactive)
9 | CCOC(=O)CCCNC(=O)COC(=O)c1cc(Br)c(Br)s1 | -0.44% (inactive)
10 | Cc1ccc(NC(=O)/C(=C\c2ccccc2)NC(=O)c2ccco2)cc1 | -2.75% (inactive)
11 | S=C(NCCc1ccccc1)N1CCn2cccc2C1c1ccncc1 (centres undefined) | -2.42% (inactive)
12 | CC(=O)Nc1ccc(/C=N/Nc2ccc(C(=O)c3c(C)cc4ccccn34)cc2[N+](=O)[O-])cc1 | 63.9% (active)
13 | COC(=O)c1cc2n(n1)CCCNC2=O | 2.7% (inactive)
14 | FC(F)(F)Oc1ccc(-c2cn3cccnc3n2)cc1 | -1.02% (inactive)
15 | O=[N+]([O-])c1cc(Cl)cc(/C=N/NC(=S)Nc2cc(S(=O)(=O)N3CCOCC3)ccc2Cl)c1O | 37.9% (active)
16 | Clc1ccc(-c2nc3ccccn3c2CN2CCSCC2)cc1 | 3.32% (inactive)
17 | COc1ccc(C(=O)Cn2nnc(-c3ccc(N4CCOCC4)cc3)n2)cc1OC | -9.64% (inactive)
18 | CC(NC(=S)NNS(=O)(=O)c1ccc(C(C)(C)C)cc1)c1ccccc1 (centres undefined) | 96.5% (active)
19 | O=c1[nH]c2ccccc2n2c(-c3ccccc3)nnc12 | 52.5% [fluorescence artefact?] (active)
20 | COC(=O)c1c(C)[nH]c(C)c1-c1ccc([N+](=O)[O-])cc1 | 5.04% (inactive)

Row | Structure (SMILES) | inhibition
21 | O=C1c2ccccc2C(O)N1Cc1ccccc1 (centres undefined) | -4.18% (inactive)
22 | Oc1ccc(-c2nnc(Nc3ccccc3)c3ccccc23)cc1 | -1.27% (inactive)
23 | CCc1ccc(NC(=O)CC2C(=O)NCCN2C(=S)Nc2ccccc2)cc1 (centres undefined) | 2.38% (inactive)
24 | O=C(NNC(=S)NC(=O)c1cn(-c2ccccc2)nc1-c1ccccc1)c1ccncc1 | 0.17% (inactive)
25 | N/C(=N\S(=O)(=O)c1cc(C(F)(F)F)cc(C(F)(F)F)c1)c1cccs1 | 0.14% (inactive)
26 | Cc1c(Cl)cccc1NC(=O)CC1SC(=NCC2CCCO2)NC1=O (centres undefined) | 1.68% (inactive)
27 | COc1ccc(CNC(=O)C2CC(c3ccc(C(F)(F)F)cc3)=NO2)cc1 (centres undefined) | 0.84% (inactive)
28 | Cc1cccc2cc3c(N)c(C(=O)N4CCCc5ccccc54)sc3nc12 | -0.81% (inactive)
29 | Cc1ccc(S(=O)(=O)NC(=O)N2CCCN(Cc3ccc(F)cc3)CC2)cc1 | 0.62% (inactive)
30 | O=C(N/N=C/c1ccc([N+](=O)[O-])cc1)c1c[nH]c2ccccc12 | -2.85% (inactive)
31 | Cc1cc(Br)ccc1SCC(=O)OCC(=O)NCc1ccc2c(c1)OCO2 | 2.11% (inactive)
32 | Fc1c(F)c(C(F)(F)F)c(F)c(F)c1N1CCN(c2ccc3nnc(C(F)(F)F)n3n2)CC1 | 35.1% [fluorescence artefact?] (active)
33 | COC(=O)c1c(C)c(C)nc(N)c1C#N | -1.17% (inactive)
34 | Cc1ccc(NC(=S)NC2CCCC2)cc1 | 1.43% (inactive)
35 | CN(C(=O)COC(=O)c1cc(-c2ccco2)nc2ccccc12)C1CCS(=O)(=O)C1 (centres undefined) | 42.4% (active)
36 | O=C(Cc1ccccc1)NCC1OCCc2ccccc21 (centres undefined) | -5.93% (inactive)
37 | CC1=CC2=NC(=O)/C(=C/c3coc4ccccc4c3=O)C(=N)N2O1 | -3.42% (inactive)
38 | CCN(Cc1ccccc1)C(=O)CN1C(=S)NC(C)(C)CC1C (centres undefined) | -8.44% (inactive)
39 | COc1ccc(N2CCN(C(=O)/C(C#N)=C/c3ccccc3)CC2)cc1 | 1.4% (inactive)
40 | C/C(=N\OCC(=O)O)c1ccc(Cl)cc1 | 1.37% (inactive)

Row | Structure (SMILES) | inhibition
41 | Cc1ccc(C)c2c1cc(C)c1nnc(SCC(=O)Nc3cccc(C(=O)O)c3)n12 | 92.4% (active)
42 | O=C(NNC1=NCCC1)c1cccc(S(=O)(=O)N2CCCCC2)c1 | 6.05% (inactive)
43 | COc1ccc([C@H]2[C@H](C(C)=O)N3N=Cc4ccccc4C3C23C(=O)OC(C)(C)OC3=O)cc1 (some centres undefined) | 34.6% (active)
44 | C=C1CCN([C@H](C(=O)NCc2cc(OC)c(OC)c(OC)c2)C(C)C)S(=O)(=O)c2ccccc21 | -2.58% (inactive)
45 | CCSc1nc(C)c(CCOc2cccc(C)c2)c(=O)[nH]1 | -0.93% (inactive)
46 | Cc1cc(C(=O)NNC(=S)NC(C)c2ccccc2)cs1 (centres undefined) | -0.45% (inactive)
47 | COC(=O)Cn1c(O)c(N=NC(=O)OC)c2ccccc21 | 94.3% (active)
48 | CCOc1ccc(/C=N/NC(=O)CSc2ccccn2)cc1O | -2.92% (inactive)
49 | O=[N+]([O-])C(=c1ccc2c(c1)N1C3=C(CCCC3)CC3CCCCC31N=2)[N+](=O)[O-] (centres undefined) | 34.6% (active)
50 | CC(C)(C)CN1C(=O)C(=O)NC[C@H]1Cc1cccc2ccccc12 | 3.22% (inactive)
51 | COc1ccc(/C=C/C(=O)Nc2ccc(C)cc2)cc1S(=O)(=O)N1CCOCC1 | -7.24% (inactive)
52 | CC1CCN(CC(=O)c2c[nH]c3ccccc23)CC1 | -20.8% (inactive)
53 | CCCc1c(C(=O)Nc2ccc(F)cc2)cnn1-c1ccccc1 | 2.37% (inactive)
54 | COC(=O)c1ccc(CSc2nc3ccccc3c(=O)n2-c2cccc(OC)c2)o1 | 2.4% (inactive)
55 | O=C(CN1CCN(c2ccc(O)cc2)CC1)Nc1cc(S(=O)(=O)N2CCOCC2)ccc1Cl | 18.9% (inactive)
56 | Nc1ccc2nc3c(=O)[nH]c(=S)[nH]c3nc2c1 | 55.7% (active)
57 | Cc1ccc(OS(=O)(=O)c2ccc(-c3csc(C)n3)s2)c(C)c1 | -1.07% (inactive)
58 | Cc1cc(-c2n[nH]c(=S)n2/N=C/c2ccco2)n[nH]1 | -0.15% (inactive)
59 | O=C1C(Cc2ccc(O)cc2)NC(=S)N1Cc1ccccc1 (centres undefined) | 4.64% (inactive)
